Experimental findings from PubChem BioAssay AID720597 (Broad Institute, 2013) are described below.

Results with a measured potency or affinity are listed apart. A number with no mark means an inactive call.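 How the source made its calls: active means fitted half-maximal dose no more than twice the top valid tested dose, for compounds that lower signal; inconclusive means fit invalid, or curve flat with activity between -70 and -30; inactive means potency past limit, curve flat within ±30, or signal increasing.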

Chain of NAD-dependent protein deacylase sirtuin-5, mitochondrial (Homo sapiens) (Q9NXA8 whole entry, looked up): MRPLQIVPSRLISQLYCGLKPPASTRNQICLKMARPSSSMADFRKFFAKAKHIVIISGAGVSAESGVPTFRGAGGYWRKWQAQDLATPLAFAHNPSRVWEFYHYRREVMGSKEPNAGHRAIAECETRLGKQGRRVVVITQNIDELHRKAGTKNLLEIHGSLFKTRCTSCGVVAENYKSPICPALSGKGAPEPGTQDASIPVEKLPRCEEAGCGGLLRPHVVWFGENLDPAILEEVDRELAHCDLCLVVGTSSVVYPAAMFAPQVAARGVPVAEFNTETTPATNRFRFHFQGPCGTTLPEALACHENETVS

This assay concerns the target NAD-dependent protein deacylase sirtuin-5, mitochondrial (Homo sapiens) (UniProt Q9NXA8). In words: SIRT5 deacylase inhibitors, dose response, biochemical, fluorescence imaging, cherry-pick, set 6 (AID 720597).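 Further: lower AMC signal can also come from blocking the trypsin step; 0% = median of neutral control wells and -100% = median of positive control wells.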 The following applies: Purified SirT5, succinyl-peptide-AMC/trypsin fluorescence; series mostly up to 15 µM; activity change, negative = inhibition: at the top concentration.
Take `COc1ccc(NC(=O)N(C)C[C@H]2Oc3ccc(NS(=O)(=O)c4ccc(F)cc4)cc3C(=O)N([C@@H](C)CO)C[C@@H]2C)cc1`: the “activity change, negative = inhibition” value is 30.1%. Next, `O=S(=O)(c1ccc(F)cc1)N1CCCCN2[C@@H](CO)[C@H](c3ccc(C#CC4CCCC4)cc3)[C@@H]2C1`: -0.632%; `Cc1noc(C)c1S(=O)(=O)Nc1ccc2c(c1)CC(=O)N([C@H](C)CO)C[C@H](C)[C@@H](CN(C)Cc1ccc(C(=O)O)cc1)O2`: -11.7%; `COc1ccc(S(=O)(=O)N(C)C[C@H]2OCCCC[C@H](C)Oc3ccc(NS(=O)(=O)c4ccc(C)cc4)cc3C(=O)N([C@H](C)CO)C[C@H]2C)cc1`: -17.5%. Turning to `C[C@@H]1CN([C@H](C)CO)C(=O)c2c(c3ccccc3n2C)-c2ccccc2CO[C@H]1CN(C)S(=O)(=O)c1ccc([N+](=O)[O-])cc1`, the “activity change, negative = inhibition” value is 21.9%.

With `Cn1cnc(CCNC(=O)C[C@@H]2CC[C@@H]3[C@H](COC[C@H](O)CN3C(=O)C3CCCC3)O2)c1`, the “activity change, negative = inhibition” value was -18.6%. Take `C[C@H](CO)N1C[C@H](C)[C@H](CN(C)CC2CCCCC2)Oc2ccc(NS(=O)(=O)c3ccc(Cl)cc3)cc2CC1=O`: the “activity change, negative = inhibition” value is -1.38% [at 7.5 µM]. As for `C[C@@H]1CCCCO[C@H](CN(C)C(=O)Nc2ccc(C(F)(F)F)cc2)[C@H](C)CN([C@@H](C)CO)C(=O)c2cc(NS(=O)(=O)c3ccc(Cl)cc3)ccc2O1`, the “activity change, negative = inhibition” value was -23.5%. With `CCCC#Cc1ccc2c(c1)O[C@H](CN(C)C(=O)Nc1ccccc1F)[C@@H](C)CN([C@H](C)CO)S2(=O)=O`, the “activity change, negative = inhibition” value was -20.4%. Next, `Cc1cccc(-c2ccc([C@@H]3[C@@H](CO)N4CCCCN(S(=O)(=O)c5ccccc5F)C[C@H]34)cc2)c1`: -19.2%; `C[C@@H]1CN([C@@H](C)CO)C(=O)c2cccc(NC(=O)CCCCCC(=O)Nc3ccccc3N)c2O[C@H]1CN(C)Cc1ccc(-c2ccccc2)cc1`: -19.2%; `Cc1ccc(S(=O)(=O)N[C@H]2CC[C@@H](CCn3cc(C(C)C)nn3)O[C@H]2CO)cc1`: -10.1%.

For the compound `C[C@H]1CN([C@@H](C)CO)S(=O)(=O)c2ccc(-c3cccc(F)c3)cc2O[C@@H]1CN(C)S(=O)(=O)c1ccc(F)cc1`, the “activity change, negative = inhibition” value is 4.42%. Next, `COc1ccc(S(=O)(=O)Nc2ccc3c(c2)C(=O)N([C@H](C)CO)C[C@@H](C)[C@H](CN(C)Cc2ccc(Oc4ccccc4)cc2)O3)cc1`: -25.1%; `C[C@@H]1CN([C@H](C)CO)C(=O)c2cc(NS(=O)(=O)c3ccc(Cl)cc3)ccc2O[C@@H]1CN(C)Cc1ccc(-c2ccccc2)cc1`: -4.51%; `Cc1noc(C)c1NC(=O)N(C)C[C@@H]1OCCCC[C@H](C)Oc2ccc(NC(=O)Nc3ccc(F)cc3)cc2C(=O)N([C@@H](C)CO)C[C@@H]1C`: -8.47%. To `C[C@@H]1CN([C@H](C)CO)S(=O)(=O)c2ccc(C#Cc3ccccc3F)cc2O[C@H]1CN(C)C(=O)c1ccc2c(c1)OCO2` belongs 22.1%; to `COCC(=O)N1[C@H](CO)[C@@H](c2ccccc2)C12CN(Cc1cc(F)ccc1F)C2`, -1.31%.

With `CCCC#Cc1ccc2c(c1)[C@@H]1[C@@H](CCN1S(=O)(=O)c1ccccc1C)[C@@H](CO)N2`, the “activity change, negative = inhibition” value is -16.7%.

As for `C[C@@H]1CN([C@@H](C)CO)C(=O)c2cc(NS(=O)(=O)c3ccccc3)ccc2O[C@@H](C)CCCCO[C@@H]1CN(C)Cc1ccc(C(F)(F)F)cc1`, the “activity change, negative = inhibition” value is 16.1%. `C[C@H]1CN([C@@H](C)CO)C(=O)c2cc(NC(=O)C3CCCCC3)ccc2O[C@@H]1CN(C)CC1CC1`: the “activity change, negative = inhibition” value is -28.9%. As to `O=C(C[C@H]1CC[C@H]2[C@@H](COC[C@@H](O)CN2C(=O)c2ccncc2)O1)Nc1ccc(-c2ccccc2)cc1`, the “activity change, negative = inhibition” value is -9.41%. Next, `CNC[C@@H]1Oc2ccc(NC(=O)Nc3ccc(F)cc3)cc2CC(=O)N([C@@H](C)CO)C[C@@H]1C`: 12.6%; `COc1ccccc1-c1ccc2c(c1)O[C@H](CN(C)S(=O)(=O)c1ccc(F)cc1)[C@@H](C)CN([C@@H](C)CO)S2(=O)=O`: -8.92%. With `C[C@H](CO)N1C[C@H](C)[C@@H](CN(C)Cc2ccc(Cl)c(Cl)c2)Oc2ccc(NS(=O)(=O)c3ccc(Cl)cc3)cc2CC1=O`, the “activity change, negative = inhibition” value is 38.2%. For the compound `C[C@@H]1CN([C@H](C)CO)S(=O)(=O)c2ccc(C#Cc3ccc(F)cc3)cc2O[C@@H]1CN(C)C(=O)NC1CCCCC1`, the “activity change, negative = inhibition” value was -17%. As to `C[C@@H]1CN([C@@H](C)CO)S(=O)(=O)c2ccc(C#Cc3ccc(F)cc3)cc2O[C@H]1CN(C)S(=O)(=O)c1ccc(F)cc1`, the “activity change, negative = inhibition” value was -1.34%. Regarding `COc1ccc(S(=O)(=O)Nc2ccc3c(c2)C(=O)N([C@H](C)CO)C[C@H](C)[C@H](CN(C)Cc2ccc(Oc4ccccc4)cc2)O3)cc1`, the “activity change, negative = inhibition” value is 13.6%.
